Bioassay records: PubChem BioAssay, National Center for Advancing Translational Sciences (NCATS)
Most compounds without a hit are left out; they make up all but 19% or so of the library.
HT1080NT lethal: kills 2HG-producing HT-1080-NT fibrosarcoma cells. HT-1080-NT fibrosarcoma viability, CellTiter-Glo ATP luminescence, 48 h. Potency, µM (top dose mostly 46.1 µM), without a hit: at the top dose activity, negative = less viability, usual class: cytotoxic. hit rate 1.6% among 360,000;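 further: NT is the 2HG producing partner of a matched IDH1 knockdown line; potency means the concentration at half of the fitted maximal effect; 0% = DMSO-treated cells and -100% = media-only wells without cells; nearly all actives have a fitted effect of over 55% in size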
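Fibrosarcoma NT cells, 750 per well in 5% FBS RPMI, were exposed to compound for 48 hours. Viability: CellTiter-Glo luminescence.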
TDP1 cell noCPT: qHTS for Inhibitors of human tyrosyl-DNA phosphodiesterase 1 (TDP1): qHTS in cells in absence of CPT | DT40 Tdp1-/- hTDP1 cells, no CPT, ATP luminescence, 48 h | Potency, µM (series often up to 46.2 µM), for the others: top-dose activity change, negative = growth inhibition, most hits filed as inhibitors | hit rate 15% among 420,000 | AID 686978, 2013; further: potency means the concentration at half of the fitted maximal effect; nearly all actives have a fitted effect of over 55% in size
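A cellular qHTS used chicken DT40 cells lacking endogenous Tdp1 but carrying stably transfected human TDP1. Compounds were applied without camptothecin, and cell growth kinetics were judged by ATP-dependent luminescence after ≥48 hr.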
HT1080 IDH1KD tx: HT-1080 IDH1 knockdown cell toxicity (counter line). HT-1080 IDH1 knockdown viability, ATP luminescence, 48 h. Potency, µM (titrated, usually from 46.1 µM), for inactives: at the top dose activity, negative = toxicity, actives largely listed as cytotoxic. hit rate 2% among 360,000. AID 686971;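 further: potency means the concentration at half of the fitted maximal effect; 0% = DMSO wells and -100% = cell-free medium wells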
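In this qHTS, HT-1080 cells depleted of IDH1 are exposed for 48 h at 37 °C to compound titrations. Toxicity is scored from CellTiter-Glo luminescence, with DMSO as full viability and medium alone as none.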
DT40 TDP1 CPT: growth inhibition of DT40 Tdp1-/-;hTDP1 cells with camptothecin (screen for TDP1 inhibitors); chicken DT40 Tdp1-/-;hTDP1 cells + 20 nM CPT, ATP luminescence, 48 h; Potency, µM (doses to about 46.2 µM), for inactives: at the highest dose activity change, negative = growth inhibition, most hits filed as inhibitors; hit rate 12% among 420,000; further: potency means the concentration at half of the fitted maximal effect; nearly all actives have a fitted effect of over 55% in size
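Chicken DT40 Tdp1-/- cells stably complemented with human TDP1 were seeded at 400 cells/well in medium containing 20 nM camptothecin, exposed to pin-transferred compounds, and grown at 37 °C for at least 48 hr. Viability was read as ATP luminescence.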
IL1B secr inh: inhibitors of inflammasome signaling (IL-1 beta secretion). THP-1 LPS/ATP IL-1B secretion, AlphaLISA, 16 h; hits give low values. activity change, % at 57.5 µM. hit rate 4.7% among 360,000. AID 743279; in the data active means activity change below about -50%; inconclusive means mostly about -30% to -49%
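THP-1 cells pretreated 1 hr with compounds (up to 57.5 uM final), then stimulated with LPS (250 ng/mL final) plus ATP (1.25 mM final); secreted IL-1B measured by AlphaLISA after 16 hr, decreased signal indicating inhibition.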
* = called active by the depositor; ? = inconclusive; · = not tested or not shown; [ ] = remark or other dose. Unless noted, the call rests on the fitted dose curve; in most records, active means well fitted curve in the direction sought with a large enough effect; inconclusive means small, poorly fitted or top-dose-only effect, or another doubt; inactive means no such curve, though single readings can be large; an effect the other way counts as inactive or inconclusive. Unless noted, on the % scale 0 is the no-effect control and ±100 the full control effect.

SMILES	HT1080NT lethal	TDP1 cell noCPT	HT1080 IDH1KD tx	DT40 TDP1 CPT	IL1B secr inh
N#CC1=C(N)C(C#N)(C#N)[C@H](c2cccnc2)[C@H]2CN(C(=O)OCc3ccccc3)CC=C12	-11%	15µM*	?	?	26
COc1ccccc1OCC(=O)N1CCN(C(=O)COc2ccccc2OC)CC1	2%	6%	6%	8%	19
Cc1cccc(NC(=O)COC(=O)c2c(-c3ccccc3)noc2C)c1	-7%	?	-8%	?	0
Nc1ccc(N2CCN(C(=O)c3ccco3)CC2)cc1	-6%	18µM*	-18%	16µM*	6
O=C(CC1CC2CCC1C2)N1CCN(S(=O)(=O)c2ccc(F)cc2)CC1 (stereo not given)	10%	-44%	7%	-47%	37
CC[n+]1cccc(-c2nc3ccccc3s2)c1	-8%	10%	-13%	?	57
O=C(CCS(=O)(=O)CCN1CCOCC1)NCNC(=O)CCS(=O)(=O)CCN1CCOCC1	17%	5%	6%	4%	0
Cc1cc2ncn(-c3ncnc4scc(-c5ccccc5)c34)c2cc1C	-7%	18µM*	0%	?	-6
COc1ccc(C2=NN(CN3C(=O)C(=O)c4ccccc43)C(c3ccc(Br)cc3)C2)cc1 (stereo not given)	9%	6.5µM*	4%	16µM*	-79*
COc1ccc(OC)c(CCNC(=O)c2cc3c(s2)-c2c(C)cccc2OC3)c1	·	7.3µM*	·	12µM*	·
COc1cc(/C=C/C(=O)OCC(=O)c2ccc(OC(F)F)cc2)ccc1O	-19%	15µM*	?	?	-23
COC(=O)c1ccc(S(=O)(=O)c2ccc([N+](=O)[O-])cc2)cc1	13%	-28%	1%	?	-4
COC(=O)/C(N=Nc1cccc(C(F)(F)F)c1)=C(\C)O	14%	?	17%	-2%	3
NS(=O)(=O)c1cccc2c1c([N+](=O)[O-])cc1[nH]c(=O)c(=O)[nH]c12	·	-5%	·	6%	·
O=S(=O)(Nc1ccc(S(=O)(=O)N2CCCC2)cc1)c1ccc(F)cc1F	-4%	-3%	-13%	3%	-16
O=c1cc(CCl)nc2sc3ccccc3n12	16µM*	?	?	?	-59*
COc1ccc(OCc2cc(-c3ccc(Cl)cc3)no2)cc1	?	-1%	20%	-15%	105
CCCOC(=O)Nc1nc(-c2ccc(C)cc2)c(C)s1	15%	?	-3%	-22%	-12
Cc1ccc(Nc2c3c(nc4nncn24)CCC3)cc1C	·	16µM*	·	?	·
O[C@@H]1CN(CC2CCCCC2)[C@@H](c2ccccc2)C[C@H]1n1cc(C2CC2)nn1	6%	8.2µM*	4%	?	3
NC(=O)[C@@H]1CCCN1C(=O)c1ccc2nc(Cc3cccc(Cl)c3)oc2c1	7%	11%	4%	-23%	27
COc1ccccc1NC(=O)/C=C\c1ccco1	10%	-28%	3%	?	20
COc1cccc(-n2c(SCC(N)=O)nc3c([nH]c4ccccc43)c2=O)c1	-13%	16µM*	-29%	18µM*	18
CCCCN(C)c1c(C)nc2ccc(C(=O)N(C)CCN(C)C)cn12	2%	-2%	10%	1%	5
Cn1c(=O)c2c(nc(C(O)c3ccccc3)n2C)n(C)c1=O (stereo not given)	0%	-5%	15%	-7%	29
